MEX-5 binding: C. elegans MEX-5 TCR-2 RNA binding activity | 0.38% of 300,000 active | activity score (negative = inhibition of binding), % at 10 µM | Q9XUB2 | MEX-5/FITC-TCR2 RNA binding, fluorescence polarization; stronger effect = lower value;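 active = inhibition past about -25% in most replicates, and total fluorescence under double the plate's negative control median, limit read from the data; inconclusive = replicates evenly split on the limit, or fluorescence at least double controls; inactive = too little inhibition in most replicates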
EBV gp42 inh: EBV gp42 inhibition. Q1HVG2. Fluorescence polarization binding assay, mP read-out. inhibition, % (tested at 21.74 µM). 0.42% of 220,000 active; in the data active = inhibition above about 50%
PABP polyA inh: PABP-poly(A) binding inhibition | P11940 | calls only at 35 µM | AID 2014 | 1% of 290,000 active | PABP-poly(A) RNA binding, fluorescence polarization;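 also: calls also rest on retests at 20 µM and on dose response follow-up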
Target sequence (P11940 whole entry, looked up): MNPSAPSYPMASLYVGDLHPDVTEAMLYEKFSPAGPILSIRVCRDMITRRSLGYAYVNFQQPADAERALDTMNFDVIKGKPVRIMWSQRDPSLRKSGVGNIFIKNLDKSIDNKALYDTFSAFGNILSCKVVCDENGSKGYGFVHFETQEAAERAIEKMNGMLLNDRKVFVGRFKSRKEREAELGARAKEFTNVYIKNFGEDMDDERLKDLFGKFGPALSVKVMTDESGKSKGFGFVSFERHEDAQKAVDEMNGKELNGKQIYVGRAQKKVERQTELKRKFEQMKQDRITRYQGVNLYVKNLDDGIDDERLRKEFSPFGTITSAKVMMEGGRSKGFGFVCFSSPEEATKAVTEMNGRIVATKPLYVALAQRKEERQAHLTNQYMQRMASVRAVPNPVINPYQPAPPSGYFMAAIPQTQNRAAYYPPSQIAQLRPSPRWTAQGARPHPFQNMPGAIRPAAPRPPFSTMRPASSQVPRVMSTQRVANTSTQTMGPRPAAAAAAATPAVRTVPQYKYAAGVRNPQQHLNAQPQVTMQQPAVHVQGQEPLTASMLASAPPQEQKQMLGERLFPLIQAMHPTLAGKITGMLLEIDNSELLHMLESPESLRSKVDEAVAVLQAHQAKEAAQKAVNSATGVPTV
PABP1 MLLE inh: inhibitors of microRNA-mediated deadenylation, human PABP1 MLLE binding. AID 588489. P11940. GST-MLLE / FITC-PAM2 fluorescence polarization. 0.36% of 360,000 active. inhibition, % at 20 µM; in the data active = inhibition above about 35%, passing the limit was not always enough
eIF4H inh: inhibitors of RNA binding by human eIF4H; Q15056; eIF4H fluorescence polarization binding assay; inhibition, % at 35 µM; 0.94% of 290,000 active; AID 2012;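 also: calls also rest on retests at 20 µM and on dose response follow-up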
Of the large screens only hits and unclear results are named; the others gave an inactive call. Hits are enriched below; roughly 1.8% of the tested compounds scored in any of these assays. Unless noted, no rule for the calls is given here.

CC(C)(C)c1ccc(S(=O)(=O)Nc2ccc(C(O)(C(F)(F)F)C(F)(F)F)cc2)cc1	none (no result: MEX-5 binding, EBV gp42 inh, PABP polyA inh, eIF4H inh)
O=C(O)c1cccc(NC(=S)N/N=C/c2ccccc2OCc2cccc(Br)c2)c1	eIF4H inh 53
O=C1/C(=C\c2ccco2)SC(=S)N1C1CCCCC1	eIF4H inh 57 (no result: EBV gp42 inh, PABP1 MLLE inh)
C=C(C)C(=O)Nc1cccc(C2=NOC3(C2)C[C@H](C(N)=O)N(C(=O)c2ccccc2)C3)c1 (stereo partly drawn)	PABP polyA inh active, eIF4H inh 91
COc1cccc2cc(-c3nc4ccccc4[nH]3)c(=O)oc12	none (no result: EBV gp42 inh)
CN(Cc1ccc2c(c1)CCCN2C)C(=O)[C@H]1O[C@@H](n2cnc3c(N)ncnc32)[C@H](O)[C@@H]1O	none (no result: MEX-5 binding, EBV gp42 inh, PABP polyA inh, eIF4H inh)
COc1ccc(C(=O)NC(=S)N2CCCc3ccccc32)cc1OC	PABP1 MLLE inh 41
CC1CC(C)(C)NC(=S)N1CCC(=O)Nc1ccc2c(c1)OCCO2 (stereo not drawn)	none
COC(=O)c1ccc(N2NC(=O)/C(=C/c3ccc(-c4ccc(Cl)c(C(=O)O)c4)o3)C2=O)cc1	MEX-5 binding inconclusive, PABP polyA inh active, eIF4H inh 71
CCN1C(=O)/C(=C\N2CCN(C(=O)c3ccco3)CC2)SC1=S	none
CCN(CC)CCCC(C)Nc1c2ccc(Cl)cc2nc2ccc(OC)cc12 (stereo not drawn)	EBV gp42 inh 118, PABP polyA inh inconclusive, eIF4H inh inconclusive (no result: MEX-5 binding, PABP1 MLLE inh)
CCc1c(O)nc(SCC(=O)Nc2ccccc2OC)n(-c2ccccc2C)c1=O	PABP1 MLLE inh 46 (no result: EBV gp42 inh, PABP polyA inh, eIF4H inh)
Clc1ccc(C2Nc3cccc4cccc(c34)N2)c(Cl)c1	none (no result: MEX-5 binding, EBV gp42 inh, PABP polyA inh, eIF4H inh)
COc1ccc(-n2cnc3c(N)nc(N)nc32)cc1	none (no result: MEX-5 binding, EBV gp42 inh, PABP polyA inh, eIF4H inh)
COc1ccc(C(=O)N2C(=S)NC(=O)/C2=C\c2ccc(C)cc2)cc1	MEX-5 binding -28
CC1CCC(NC(=O)CCS(=O)(=O)c2ccc3c(c2)NC(=O)CS3)CC1 (stereo not drawn)	none (no result: EBV gp42 inh)
CC1(C(=O)NCc2cccc3ccccc23)CCN1C(=O)C1(c2ccccc2)CCCC1 (stereo not drawn)	none (no result: MEX-5 binding, EBV gp42 inh, PABP polyA inh, eIF4H inh)
OC(c1ccc(F)cc1)c1nc(-c2cc3ccccc3o2)cs1 (stereo not drawn)	none (no result: MEX-5 binding, EBV gp42 inh, PABP polyA inh, eIF4H inh)
COC(=O)C1CC(=O)N(c2ccc(OCc3ccccc3Cl)cc2)C1 (stereo not drawn)	PABP polyA inh active, eIF4H inh 102.9 (no result: EBV gp42 inh)
COc1cc(C)c(CNc2ccc(OC)c(OC)c2)cc1C	PABP polyA inh active, eIF4H inh 63 (no result: PABP1 MLLE inh)
COCCNC(=O)C1CCCN(C(=O)COc2ccc(C(C)(C)C)cc2)CC1 (stereo not drawn)	none (no result: MEX-5 binding, EBV gp42 inh, PABP polyA inh, eIF4H inh)
Cc1nc2ccc(C(=O)N(C)Cc3ccco3)cn2c1N(C)CC1CCCCC1	none (no result: MEX-5 binding, EBV gp42 inh, PABP polyA inh, eIF4H inh)
N#Cc1ccsc1NC(=O)CN1CCN(c2ccccc2)CC1	none
O=C(NC1CC1)c1cc(-c2ccco2)nc2ccccc12	EBV gp42 inh 83.6, PABP polyA inh active, eIF4H inh 97.9
COc1ccc(C2C=C(c3cccs3)Nc3nc(CCCO)nn32)cc1 (stereo not drawn)	EBV gp42 inh 151.0, PABP polyA inh inconclusive, eIF4H inh inconclusive (no result: MEX-5 binding, PABP1 MLLE inh)
CCOc1ccc(N)c(SSc2cc(OCC)ccc2N)c1	none (no result: EBV gp42 inh)
O=C(Nc1ccnn1C1CCN(CC2CC=CCC2)CC1)c1ccccc1 (stereo not drawn)	MEX-5 binding -27 (no result: EBV gp42 inh)
O=C(Nc1cccc(Oc2ccc(C(=O)O)c(C(=O)O)c2)c1)c1ccc(-c2ccccc2)cc1	eIF4H inh 66
CC(C)(C)Cc1c(-c2ccc(C#N)cc2)nc2c(Cl)cc(C(F)(F)F)cn12	none (no result: MEX-5 binding, EBV gp42 inh, PABP polyA inh, eIF4H inh)
COc1ccc2cc(C(c3nnnn3C(C)(C)C)N3CCc4ccccc4C3)c(=O)[nH]c2c1 (stereo not drawn)	none (no result: MEX-5 binding, PABP1 MLLE inh)
COCCNc1nc(-c2ccccc2F)c2sc(-c3ccccc3)cc2n1	none (no result: MEX-5 binding, EBV gp42 inh, PABP polyA inh, eIF4H inh)
CC(=O)c1cccc(-c2ccnc3c2CC(C(=O)Nc2ccc(C(C)C)cc2)O3)c1 (stereo not drawn)	none (no result: MEX-5 binding, EBV gp42 inh, PABP polyA inh, eIF4H inh)
Cc1cc(O)c(/C=N/c2ccccn2)c(=O)o1	none
CN1/C(=C/C=C(C#N)C#N)C(C)(C)c2ccccc21	MEX-5 binding -87, EBV gp42 inh 54, PABP polyA inh inconclusive, eIF4H inh inconclusive
COc1cc([N+](=O)[O-])cc(/C=N/NC(=O)CC#N)c1O	MEX-5 binding -32 (no result: PABP1 MLLE inh)
OC(Cc1ccccc1Br)c1ncc(-c2cccc(C(F)(F)F)c2)[nH]1 (stereo not drawn)	none (no result: MEX-5 binding, EBV gp42 inh, PABP polyA inh, eIF4H inh)

Screens deposited in PubChem by several laboratories.
